These results are taken from PubChem BioAssay AID1259343 (VanderVen Lab, College of Veterinary Medicine, Cornell …, 2017).

The campaign covered roughly 6,200 compounds. About 2,900 (47%) were called active. So high a share suggests a set chosen from earlier hits. The list shows a part of the results. A number with no mark means an inactive call. Cut-off read from the data, not from the text of the source: active = inhibition above about 50%; inactive = the rest.

By inhibition is commonly meant the change of the read-out against control, counted positive when it falls.

This test in a line: Mycobacterium tuberculosis growth inhibition, primary screen (AID 1259343). To be noted: inhibition: at 10 µM, stronger effect = higher value; outcome: 10 uM.
Take `O=c1[nH]c(=O)n(CCC2=CCCCC2)c(O)c1C=C1C=CC=N1`: the inhibition is 89.4% (active). `Cc1ccc(-c2cc(C(=O)N3CCCC3C3CCCC3)n[nH]2)s1` (stereo unspecified): the inhibition was 31.1%. Take `O=C1c2ccccc2C(=O)N1CC1CC2C=CC1C2` (stereo unspecified): the inhibition is 38.1%.

`CC(Nc1ccc(OCC(F)(F)F)cc1)C(=O)Nc1ccc(Cl)cn1` (stereo unspecified): the inhibition was 97% (active). Regarding `CC(=NNS(=O)(=O)c1cc(C)ccc1C)c1ccc2c(c1)Nc1ccccc1S2`, the inhibition was 57.9% (active). Take `c1cnn(-c2cncc(NCC3CCCCCCC3)n2)c1`: the inhibition is 49.9%. As to `O=C1c2ccccc2C(=O)c2oc(-c3cc([N+](=O)[O-])cc([N+](=O)[O-])c3)nc21`, the inhibition is 61.8% (active). `C=CCn1c(SC(C)c2nc3sc(C)c(C)c3c(=O)[nH]2)nnc1C1CCCCC1` (stereo unspecified): the inhibition was 0.9%. Consider `CCCc1cc(=O)[nH]c(-n2nc(C)cc2NC(=O)Cc2ccc(OCC)cc2)n1`, for which the inhibition is -19.4%. Turning to `Cc1cc(=O)[nH]c(-n2nc(C3CC3)cc2NC(=O)c2cc(Cl)ccc2Cl)n1`, the inhibition is -15.9%.

On to `C=CCSc1nnc(-c2cc(Br)ccc2N)c(=O)[nH]1`, for which the inhibition is 76.5% (active). For `Cn1nc(C(F)(F)F)cc1-c1ccc(C(=O)O)s1`, the inhibition was 46.4%.

`O=C(CCc1ccccc1)N1CCC(c2nc(-c3ccc(C(F)(F)F)cc3)no2)CC1`: the inhibition is 83.2% (active). In the case of `O=[N+]([O-])c1ccc(Cl)cc1NN=C1C2CC3CC1CC(O)(C3)C2`, the inhibition was 47.3%.

Take `CCCCSc1nnc2c(n1)OC(C)(CC)Nc1ccccc1-2` (stereo unspecified): the inhibition is -11.3%.

For `COC(=O)CSCCOc1ccc(OCCSCC(=O)OC)cc1`, the inhibition is 88.5% (active).

As for `NC(=O)C1(N2CCCCC2)CCN(c2nc(-c3ccc(Cl)cc3Cl)cs2)CC1`, the inhibition is -20.2%. Regarding `Cc1ccc(-n2cc(O)nn2)cc1`, the inhibition is 94% (active). As to `CN(C)P(=NC(=S)Nc1ccc(SC(F)F)cc1)(c1ccncc1)N(C)C`, the inhibition entry was “inactive”. Turning to `COc1ccc(CC2CCN(S(=O)(=O)c3ccc(C#N)cc3)CC2)cc1`, the inhibition was 52.4% (active).

For the compound `COCCC(=O)N1CCC(C(=O)Nc2cccc(-c3cccc(Cl)c3)c2)CC1`, the inhibition is 8.7%. On to `C=CCNC(=S)Nc1ccc(Cl)c(Cl)c1`, for which the inhibition is 21.1%. With `COc1cccc(OCC(=O)Oc2ccc(C(=O)c3ccc(C)cc3)cc2)c1`, the inhibition is 53% (active). Turning to `CN(C)CCCNc1ncnc2c1c(-c1ccccc1)cn2-c1ccc(Br)cc1`, the inhibition is 97.2% (active).

In the case of `COc1cccc(C(C)N(C)Cc2nc(-c3cccc(Cl)c3)oc2C)c1` (stereo unspecified), the inhibition is -0.61%.

For `O=C1OC(c2ccccc2Br)=NC1=Cc1ccc2ccccc2c1`, the inhibition is -28.9%.

Regarding `Fc1ccccc1Cc1noc(CN2CCN(c3nc4ccccc4s3)CC2)n1`, the inhibition is 60.6% (active). In the case of `O=S(=O)(c1cc(Cl)cc(Cl)c1O)N1CCOCC1`, the inhibition was 19.4%.

Regarding `CC(C)(C)C(=O)Nc1nc(CC23CC4CC(CC(C4)C2)C3)cs1`, the inhibition was 38%. For `CCCCCCc1ccc(C(=O)Nc2ccc(-n3nc(OC)nc3-c3ccc4c(c3)OCO4)cc2)cc1`, the inhibition is 56.7% (active). For `CC(C)(C)c1ccccc1NS(=O)(=O)c1ccc(Cl)s1`, the inhibition was 23.7%. In the case of `COc1ccc(NC(=O)CSc2nnc3ccccn23)c(OC)c1`, the inhibition was 81.5% (active).

On to `C=CCN=c1scc(-c2ccc(C)cc2)n1N=C(C)c1cccnc1`, for which the inhibition was 84.7% (active). On to `COc1cccc(C(=O)Oc2ccc(C(=O)COC(=O)C3CC(=O)N(C4CCCCC4)C3)cc2)c1` (stereo unspecified), for which the inhibition was -11.2%. For `Cc1coc2c1C(=O)C(=O)c1c-2ccc2c1CCCC2(C)C`, the inhibition was 58.8% (active). Regarding `O=C(O)c1cnc(/C=C/c2cnn(-c3ccc(Cl)cc3)c2)s1`, the inhibition was 62.2% (active). For the compound `c1ccc2sc(CSc3nc4ccccc4s3)nc2c1`, the inhibition is 95.9% (active). Take `COc1ccc(-c2csc(C(O)c3cccc(Cl)c3)n2)cn1` (stereo unspecified): the inhibition is 40.1%. For the compound `CCC(CO)NC(=S)N=P(c1ccccc1)(N(CC)CC)N(CC)CC` (stereo unspecified), the inhibition is 81.6% (active). On to `Cc1ccc(-c2cc(CNCc3ccco3)no2)c(C)c1`, for which the inhibition is 27.2%. In the case of `O=C(Nc1ccc2c(c1)CN(C(=O)/C=C/c1cccs1)CC2)c1ccccn1`, the inhibition is 58.9% (active).

`COc1ccc(NC(=O)CSc2nc(CC(=O)NCCC3=CCCCC3)cs2)cc1`: the inhibition was 86.3% (active). On to `CCOC(=O)c1sc(N)c(C(=O)OCC)c1C`, for which the inhibition is 32.7%. For the compound `CCCC(C)NC(=O)c1cc(Cl)c[nH]1` (stereo unspecified), the inhibition was 10.3%. Regarding `Cc1ccc(CNc2ncnc3[nH]ncc23)o1`, the inhibition is 99.6% (active). Regarding `Cc1ccc(C(C)CCN2CCC(C(=O)Nc3ccc(-n4cccn4)cc3)CC2)o1` (stereo unspecified), the inhibition was 81.8% (active). For `C=CCN=c1scc(-c2ccc(Cl)c(Cl)c2)n1N=Cc1cccnc1`, the inhibition was 68.1% (active). Take `CSc1ncc(CN2CCCC(C(=O)c3ccc(Oc4ccccc4)cc3)C2)cn1` (stereo unspecified): the inhibition was 92.1% (active). The result for `CCOc1ccc(OCCCOc2ccc(Cl)cc2)cc1` reads “inactive”. Regarding `COc1ccc(N2C(=O)C3N=NN(Cc4ccccc4C)C3C2=O)cc1Cl` (stereo unspecified), the inhibition is -10.3%. Turning to `O=C(Nc1ncccc1OC(F)F)c1cncc(Br)c1`, the inhibition is 89.3% (active). `CC(C)c1nc(CS(=O)(=O)c2nc3cc(Cl)ccc3s2)no1`: the inhibition is 64.2% (active). For `O=C(NNc1ccc(Cl)c(Cl)c1)c1ccc(NC(=O)C2CC2)cc1`, the inhibition was 96.5% (active). In the case of `Clc1cnc(NN=Cc2ccco2)c(Cl)c1`, the inhibition was 85.9% (active). `Fc1cccc(-n2[nH]nnc2=S)c1`: the inhibition was 90.8% (active). As for `O=C1CNC(=S)N1c1ccc(Cl)cc1`, the inhibition was -2.04%. The result for `COc1ccc(CNS(=O)(=O)c2ccc3c(c2)CCCC3)cc1` reads -18%; that for `O=C(Nc1cccc(N2CCOC2=O)c1)C1CC(c2ccccc2)=NO1` (stereo unspecified), 83.1% (active).

For the compound `CCCc1cc(=O)[nH]c(-n2nc(C)cc2NC(=O)c2cc(C(F)(F)F)cc(C(F)(F)F)c2)n1`, the inhibition was 13.6%.

For the compound `O=C(NC1CCS(=O)(=O)C1)c1ccc(Br)o1` (stereo unspecified), the inhibition is 10.7%. `O=C(Nc1nc(OCC(F)(F)F)cnc1-c1ccc(Cl)cc1Cl)c1ccco1`: the inhibition is 64.5% (active). Take `Fc1ccc(-c2noc3nc(OCc4ncccn4)ccc23)cc1`: the inhibition is 46%. Take `CCCC1CCCC(=C\c2ccc(OC)cc2)/C1=N\OC(=O)NCC` (stereo unspecified): the inhibition is 57% (active). The result for `Clc1cccc(-n2ncc3c(N4CCNCC4)nc(Cc4ccccc4)nc32)c1` reads 65.1% (active).

Regarding `CN(Cc1ccc(Cl)c(Cl)c1)C(=O)c1csc(-c2cccs2)n1`, the inhibition is 56.2% (active). The result for `Cc1cc(C(=O)Nc2ccc(OC(F)F)c(Cl)c2)on1` reads 91.1% (active); that for `Fc1ccccc1Cc1noc(CN2CCN(c3cccc(C(F)(F)F)c3)CC2)n1`, 34.2%. The value for `CCc1cc(=O)[nH]c(-n2nc(C)cc2NC(=O)c2cccc3ccccc23)n1` was 13.9%; that for `c1ccc(-c2nc3cc4ccccc4cc3[nH]2)nc1` was 17.5%; that for `N#Cc1cccc(C(=O)NCc2cccnc2OC2CCCC2)c1` was -4.09%. `CCc1cc(=O)[nH]c(-n2nc(C)cc2NC(=O)c2cc(Cl)ccc2OC)n1`: the inhibition was 102% (active).

In the case of `COc1ccc2cc(CN(C)C(=O)CCl)ccc2c1`, the inhibition entry is “inactive”. For `COc1cccc(C(=O)N2CCC(c3nc(-c4ccc(C(F)(F)F)cc4)no3)CC2)c1`, the inhibition was 30.8%. `CCN1CCc2c(sc(NC(=O)c3ccc(C(C)=O)cc3)c2-c2nc3ccccc3s2)C1`: the inhibition was 5.96%. The value for `O=C(NC1CCCC1)c1occc1COc1ccccc1` was 60.1% (active); that for `Cc1ccc(/C=C/c2nc3scc(CC(C)C)c3c(=O)[nH]2)s1` was -12.6%. `CC1(C)C2CCC1(C)C(NC(=O)Nc1nnc(C3CC3)s1)C2` (stereo unspecified): the inhibition is 41%. Regarding `S=c1nc[nH]c2nc[nH]c12`, the inhibition is 49.3%. Take `NC(Cc1ccc(F)cc1)c1csc(Nc2cc(Oc3ccccc3)ncn2)n1` (stereo unspecified): the inhibition was 54.2% (active). The result for `Cc1cccc(-n2cc(CNCc3ccc(C)o3)c(-c3cccc(F)c3)n2)c1` reads 46.5%; that for `Cc1nc(CNS(=O)(=O)c2c(C)c(C)c(C)c(C)c2C)cs1`, 6.48%. In the case of `CCOc1ccc(NC(=O)C(C)Sc2nc(N)cc(N)n2)cc1` (stereo unspecified), the inhibition is 86% (active). On to `O=C(Nc1ccccc1)Nc1ccc(Cl)c(Cl)c1`, for which the inhibition is 95.9% (active).

`CN(CC(=O)Nc1sc2c(c1C#N)CCCCC2)Cc1ccco1`: the inhibition was 49.1%.

For the compound `S=c1[nH]nc(SCC#Cc2ccccc2)s1`, the inhibition was 47.6%. Turning to `O=C(CCl)N1CCSC1c1ccccc1F` (stereo unspecified), the inhibition is 99.6% (active). For the compound `CC/C=C(/C)C(=O)Nc1ccc(-n2nccn2)cc1`, the inhibition was 96.5% (active).

For the compound `Cc1nc2cc(OCc3cc(C(=O)N4CCN(C)C(c5ccccc5)C4)no3)ccc2s1` (stereo unspecified), the inhibition was 10.6%. With `Cc1ccc(S(=O)(=O)NCC(C)n2nc(C)cc2C)cc1` (stereo unspecified), the inhibition was 10.1%. Consider `CCCCCn1c(=O)c2c(nc3n2CCN3Cc2ccco2)n(C)c1=O`, for which the inhibition was 61% (active). With `CC1(Cc2ccccc2Cl)C(=O)Nc2c(Cl)ccc(Cl)c21` (stereo unspecified), the inhibition is 20.4%. Take `COc1ccccc1-c1nnc(SCC(=O)c2ccc3c(c2)OCO3)o1`: the inhibition is -33.1%. With `O=P1(Nc2ccc(-c3ccccc3)cc2)C=C(c2ccccc2)OC(c2ccccc2)=C1`, the inhibition is 98.4% (active). Consider `O=c1cc(O)c2ccccc2o1`, for which the inhibition is -50.4%. As to `NCCOc1ccc(C23CC4CC(CC(C4)C2)C3)cc1`, the inhibition is -5.79%. `O=c1[nH]c(=S)[nH]nc1-c1ccc2c(c1)OCCO2`: the inhibition is 36.5%. With `CCSc1nnc2c(n1)OC(c1ccc(OCc3ccccc3)cc1)Nc1ccccc1-2` (stereo unspecified), the inhibition was 83% (active). `O=C(O)c1c[nH]c2c(ccc3ccccc32)c1=O`: the inhibition result is “inactive”. The value for `CCOC(=O)CNc1c(-c2ccc(C(F)(F)F)cc2)nc2ccc(Br)cn12` was 24.2%; that for `CC(C)(C)C(=O)NC(=S)NCc1ccccc1` was 87% (active); that for `NCC(=O)Nc1ccc(-c2cccc3ccsc23)cc1F` was 7.93%.
